Test results reported in ChEMBL document CHEMBL1961873, “Compounds: GSK PKIS; Assays: Nanosyn kinase panel” (2012).

target: Ribosomal protein S6 kinase alpha-2 (Homo sapiens) (UniProt Q15349); settings: at 0.1 µM
Sequence (Q15349 whole entry): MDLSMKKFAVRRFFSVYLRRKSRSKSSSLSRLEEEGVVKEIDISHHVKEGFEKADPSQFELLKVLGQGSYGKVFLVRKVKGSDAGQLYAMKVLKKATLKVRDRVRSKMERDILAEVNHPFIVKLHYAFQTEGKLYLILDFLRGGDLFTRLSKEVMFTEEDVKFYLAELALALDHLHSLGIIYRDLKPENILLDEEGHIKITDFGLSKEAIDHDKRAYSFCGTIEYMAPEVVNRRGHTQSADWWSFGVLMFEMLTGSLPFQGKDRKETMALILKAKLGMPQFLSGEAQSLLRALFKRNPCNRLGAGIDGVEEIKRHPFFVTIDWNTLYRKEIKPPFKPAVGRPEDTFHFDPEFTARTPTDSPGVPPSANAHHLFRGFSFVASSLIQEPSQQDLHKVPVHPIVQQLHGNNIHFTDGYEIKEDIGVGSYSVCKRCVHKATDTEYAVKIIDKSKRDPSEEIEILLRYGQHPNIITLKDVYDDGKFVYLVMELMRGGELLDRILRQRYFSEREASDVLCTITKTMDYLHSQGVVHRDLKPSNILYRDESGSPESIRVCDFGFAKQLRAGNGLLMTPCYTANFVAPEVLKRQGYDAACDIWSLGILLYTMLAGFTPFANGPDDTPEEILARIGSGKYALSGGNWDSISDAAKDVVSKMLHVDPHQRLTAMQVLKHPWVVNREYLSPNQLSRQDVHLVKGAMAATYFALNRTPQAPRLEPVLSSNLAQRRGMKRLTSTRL

| SMILES | inhibition |
| --- | --- |
| c1ccc(COc2ccc(Nc3ncnc4ccc(-c5ccco5)cc34)cc2)cc1 | 1.13% |
| COC(=O)Nc1nc2ccc(S(=O)(=O)c3ccc(NC(=O)Nc4cc(C(F)(F)F)ccc4F)cc3)cc2[nH]1 | 1.99% |
| CN(C)CCOc1ccc(-c2nc(-c3ccncc3)c(-c3ccc4c(c3)CC/C4=N\O)[nH]2)cc1 | 1.9% |
| CS(=O)(=O)CCNCc1ccc(-c2ccc3ncnc(Nc4ccc(OCc5ccccc5)c(C(F)(F)F)c4)c3c2)o1 | 2.31% |
| COc1cc2ncn(-c3cc(OCc4ccccc4C(F)(F)F)c(C(=O)N(C)C)s3)c2cc1OC | -0.15% |
| CC(C)COC(=O)c1ccc2c(c1)/C(=C/Nc1ccc(S(N)(=O)=O)cc1)C(=O)N2 | 5.76% |
| CCc1nn2ncccc2c1-c1ccnc(NC2CC2)n1 | 3.18% |
| CN1CCC(n2cnc(-c3ccc(F)cc3)c2-c2ccnc(Nc3ccccc3)n2)CC1 | 2.93% |
| FC(F)(F)c1cccc(-c2nn3ncccc3c2-c2ccnc(Nc3ccc4c(c3)OCCO4)n2)c1 | 1.2% |
| COc1ccc2[nH]c3c4[nH]c5ccc(OC)cc5c4c4c(c3c2c1)C(=O)NC4=O | 73.5% |
| CNC(=O)c1cccc(C#Cc2cncnc2Nc2ccc(OCc3cccc(F)c3)c(Cl)c2)c1 | -0.63% |
| COc1cc(N2CCN(C(C)C)CC2)ccc1Nc1nc(Nc2ccc(F)cc2C(N)=O)c2cc[nH]c2n1 | 8.2% |
| Fc1ccc(-c2cc(-c3c[nH]nc3-c3ccccn3)ccn2)cc1 | 1.61% |
| COc1cc2c(cc1Nc1nc(Nc3ccsc3C(N)=O)c3cc[nH]c3n1)N(C(=O)CN(C)C)CCC2(C)C | 8.55% |
| Fc1ccc(-c2nn3ccccc3c2-c2ccncc2)cc1 | 0.67% |
| CCCN(CCS(C)(=O)=O)Cc1ccc(-c2ccc3ncnc(Nc4ccc(OCc5cccc(F)c5)c(Cl)c4)c3c2)o1 | 1.59% |
| COc1cc(/C=N/Nc2ncnc3[nH]ncc23)ccc1O | 1.62% |

| SMILES | inhibition |
| --- | --- |
| c1cc(-c2cnn3nc(N4CCOCC4)ccc23)nc(NC2CC2)n1 | 1.86% |
| CN1CCC(n2cnc(-c3ccc(F)cc3)c2-c2ccnc(N)n2)CC1 | 1.52% |
| Fc1ccc(-c2nn3ncccc3c2-c2ccnc(Nc3ccc4c(c3)OCCO4)n2)cc1 | 2.3% |
| COc1ccc(-c2oc3ncnc(N)c3c2-c2ccc(NC(=O)Nc3cc(C(F)(F)F)ccc3F)cc2)cc1 | 1.67% |
| CCN(CC)S(=O)(=O)c1ccc(OC)c(Nc2ncc(-c3ccccc3)o2)c1 | 0.64% |
| Cc1ccc(O)cc1Nc1ccnc2cc(-c3ccccn3)ccc12 | 1.68% |
| COc1ccc(-c2nn3ncccc3c2-c2ccnc(Nc3ccc4c(c3)OCCO4)n2)cc1 | 1.27% |
| COc1cccc(-n2ncc3c(N/N=C/c4ccc(F)cc4)ncnc32)c1 | 0.94% |
| CC1=C(C(=O)Nc2cc(Cl)c3[nH]ncc3c2)C(c2ccc(C(F)(F)F)cc2)CC(=O)N1 (stereo not drawn) | 13.1% |
| COc1cccc(-c2c[nH]c3c(N/N=C/c4ccncc4)ncnc23)c1 | 2.28% |
| CC(C)(CO)CNC(=O)c1ccc2c(c1)/C(=N/Nc1ccc(S(N)(=O)=O)cc1)C(=O)N2 | 0.48% |
| NS(=O)(=O)c1ccc(N/N=C2\C(=O)Nc3ccc4ncccc4c32)cc1 | 15.9% |
| CCn1c(-c2nonc2N)nc2cnc(Oc3cccc(NC(=O)c4ccc(N(C)C)cc4)c3)cc21 | 17.4% |
| c1ccc(-c2nc3n(c2-c2ccc4c(c2)OCO4)CCC3)nc1 | 1.95% |
| NC(=O)c1sc(-n2cnc3ccc(C(F)(F)F)cc32)cc1OCc1ccccc1Br | 0.97% |
| COc1ccc(-c2cc3c(N)ncnc3o2)cc1 | -0.65% |
| N#Cc1c(NC(=O)c2ccc(F)cc2)sc2c1CCCC2 | -0.44% |

target: Ribosomal protein S6 kinase alpha-2 (Homo sapiens) (UniProt Q15349); settings: at 1 µM

| SMILES | inhibition |
| --- | --- |
| c1ccc(COc2ccc(Nc3ncnc4ccc(-c5ccco5)cc34)cc2)cc1 | 0.34% |
| COC(=O)Nc1nc2ccc(S(=O)(=O)c3ccc(NC(=O)Nc4cc(C(F)(F)F)ccc4F)cc3)cc2[nH]1 | 2.47% |
| CN(C)CCOc1ccc(-c2nc(-c3ccncc3)c(-c3ccc4c(c3)CC/C4=N\O)[nH]2)cc1 | 2.18% |
| CS(=O)(=O)CCNCc1ccc(-c2ccc3ncnc(Nc4ccc(OCc5ccccc5)c(C(F)(F)F)c4)c3c2)o1 | 2.74% |
| COc1cc2ncn(-c3cc(OCc4ccccc4C(F)(F)F)c(C(=O)N(C)C)s3)c2cc1OC | 1.29% |
| CC(C)COC(=O)c1ccc2c(c1)/C(=C/Nc1ccc(S(N)(=O)=O)cc1)C(=O)N2 | 35.5% |
| CCc1nn2ncccc2c1-c1ccnc(NC2CC2)n1 | 2.75% |
| CN1CCC(n2cnc(-c3ccc(F)cc3)c2-c2ccnc(Nc3ccccc3)n2)CC1 | 2.91% |
| FC(F)(F)c1cccc(-c2nn3ncccc3c2-c2ccnc(Nc3ccc4c(c3)OCCO4)n2)c1 | 2.46% |
| COc1ccc2[nH]c3c4[nH]c5ccc(OC)cc5c4c4c(c3c2c1)C(=O)NC4=O | 92.4% |
| CNC(=O)c1cccc(C#Cc2cncnc2Nc2ccc(OCc3cccc(F)c3)c(Cl)c2)c1 | 0.72% |
| COc1cc(N2CCN(C(C)C)CC2)ccc1Nc1nc(Nc2ccc(F)cc2C(N)=O)c2cc[nH]c2n1 | 43.7% |
| Fc1ccc(-c2cc(-c3c[nH]nc3-c3ccccn3)ccn2)cc1 | 2.64% |
| COc1cc2c(cc1Nc1nc(Nc3ccsc3C(N)=O)c3cc[nH]c3n1)N(C(=O)CN(C)C)CCC2(C)C | 34.4% |
| Fc1ccc(-c2nn3ccccc3c2-c2ccncc2)cc1 | 1.19% |
| CCCN(CCS(C)(=O)=O)Cc1ccc(-c2ccc3ncnc(Nc4ccc(OCc5cccc(F)c5)c(Cl)c4)c3c2)o1 | 1.46% |
| COc1cc(/C=N/Nc2ncnc3[nH]ncc23)ccc1O | 9.77% |

| SMILES | inhibition |
| --- | --- |
| c1cc(-c2cnn3nc(N4CCOCC4)ccc23)nc(NC2CC2)n1 | 5.06% |
| CN1CCC(n2cnc(-c3ccc(F)cc3)c2-c2ccnc(N)n2)CC1 | 4.57% |
| Fc1ccc(-c2nn3ncccc3c2-c2ccnc(Nc3ccc4c(c3)OCCO4)n2)cc1 | 4.22% |
| COc1ccc(-c2oc3ncnc(N)c3c2-c2ccc(NC(=O)Nc3cc(C(F)(F)F)ccc3F)cc2)cc1 | 34.1% |
| CCN(CC)S(=O)(=O)c1ccc(OC)c(Nc2ncc(-c3ccccc3)o2)c1 | 1.51% |
| Cc1ccc(O)cc1Nc1ccnc2cc(-c3ccccn3)ccc12 | 2.66% |
| COc1ccc(-c2nn3ncccc3c2-c2ccnc(Nc3ccc4c(c3)OCCO4)n2)cc1 | 0.17% |
| COc1cccc(-n2ncc3c(N/N=C/c4ccc(F)cc4)ncnc32)c1 | 3.3% |
| CC1=C(C(=O)Nc2cc(Cl)c3[nH]ncc3c2)C(c2ccc(C(F)(F)F)cc2)CC(=O)N1 (stereo not drawn) | 53.4% |
| COc1cccc(-c2c[nH]c3c(N/N=C/c4ccncc4)ncnc23)c1 | 11.7% |
| CC(C)(CO)CNC(=O)c1ccc2c(c1)/C(=N/Nc1ccc(S(N)(=O)=O)cc1)C(=O)N2 | 6.29% |
| NS(=O)(=O)c1ccc(N/N=C2\C(=O)Nc3ccc4ncccc4c32)cc1 | 61.7% |
| CCn1c(-c2nonc2N)nc2cnc(Oc3cccc(NC(=O)c4ccc(N(C)C)cc4)c3)cc21 | 63.6% |
| c1ccc(-c2nc3n(c2-c2ccc4c(c2)OCO4)CCC3)nc1 | 1.35% |
| NC(=O)c1sc(-n2cnc3ccc(C(F)(F)F)cc32)cc1OCc1ccccc1Br | 3.47% |
| COc1ccc(-c2cc3c(N)ncnc3o2)cc1 | 0.29% |
| N#Cc1c(NC(=O)c2ccc(F)cc2)sc2c1CCCC2 | 1.7% |
